Experimental findings from PubChem BioAssay (NCI) are described below.

Compounds without any hit were thinned out: in the full panel of roughly 83,000, 20% have a hit.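 Step 1: grow cells in 96-well plates. Step 2: add test compound at a single concentration. Step 3: incubate 48 h. Step 4: record percent growth.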 Unmarked numbers belong to inactive results. Calls of active or inactive are those of the source. How the source made its calls: active means growth percent below 10; inactive means the rest.

Some test systems named below: HCT-15 colon; HT29 colon; SNB-75 CNS; SNB-19 CNS; U251 CNS; PC-3 prostate; SK-MEL-5 melanoma; UACC-62 melanoma; LOX IMVI melanoma; SK-MEL-28 melanoma.
Common to all, as to assay: NCI-60 one-dose screen, 48 h (100 = growth as untreated, 0 = no growth, -100 = all killed)
Holding throughout (settings): 10 µM unless noted

Consider `Cc1cc(Cl)ccc1OC(C)C(=O)Nc1nnc(C2CC2)s1` (stereo unspecified), for which the growth with HCT-15 colon is 119%; in the assay on HT29 colon, 66.4%; in the assay on SNB-75 CNS it was 104%; with SNB-19 CNS it was 95.6%; with U251 CNS it was 101%; in the assay on PC-3 prostate, 99.2%. For the same molecule, the growth in the assay on SK-MEL-5 melanoma was 74%; in the assay on UACC-62 melanoma, 85.5%; in the assay on LOX IMVI melanoma, 95.4%; in the assay on SK-MEL-28 melanoma, 120%.
With `O=C(C[N+](=O)[O-])c1ccc(Cl)cc1`, the growth is 103% in the assay on HCT-15 colon; 113% with HT29 colon; 94.9% with SNB-75 CNS; 111% with SNB-19 CNS; 107% in the assay with U251 CNS; 97.3% with PC-3 prostate. Moreover, the growth is 104% in the assay with SK-MEL-5 melanoma, 101% in the assay on UACC-62 melanoma, 96.4% in the assay on LOX IMVI melanoma and 106% in the assay with SK-MEL-28 melanoma.
Turning to `CCC(c1cccc(Br)c1)C(C(=O)O)c1ccc(OC)cc1` (stereo unspecified), the growth with HCT-15 colon is 83.5%; with HT29 colon, 106%; with SNB-75 CNS it was 96%; with SNB-19 CNS it was 104%; in the assay with U251 CNS, 90.4%; in the assay on PC-3 prostate, 90.2%. Moreover, the growth is 94.6% with SK-MEL-5 melanoma, 82.9% in the assay with UACC-62 melanoma, 95.8% in the assay with LOX IMVI melanoma and 95.8% in the assay with SK-MEL-28 melanoma.
In the case of `CCN(CC)CCC(=O)c1cccc2ccccc12`, the growth with HCT-15 colon was 102%; with HT29 colon, 110%; with SNB-75 CNS, 101%; in the assay on SNB-19 CNS, 102%; in the assay on U251 CNS, 104%; in the assay with PC-3 prostate, 95.3%. Also, the growth in the assay with SK-MEL-5 melanoma is 114%; with UACC-62 melanoma, 97%; in the assay with LOX IMVI melanoma, 94.3%; with SK-MEL-28 melanoma it was 111%.
For the molecule `CCCCCCCCCCCCNC(=S)N/N=C/c1ccc(Cl)c(Cl)c1`, the growth in the assay with HCT-15 colon is 87.2%; in the assay on HT29 colon, 82.2%; with SNB-75 CNS it was 96.8%; in the assay with SNB-19 CNS, 114%; in the assay with U251 CNS it was 108%; with PC-3 prostate, 107%. Also, the growth is 99% in the assay with SK-MEL-5 melanoma, 95.5% in the assay on UACC-62 melanoma, 120% in the assay on LOX IMVI melanoma and 104% in the assay on SK-MEL-28 melanoma.
As to `O=C(CCCn1c(=O)c2sc3ccccc3c2n2nnc(-c3ccccc3)c12)NCCc1cnc[nH]1`, the growth in the assay on HCT-15 colon is -63.1% (active); in the assay with HT29 colon, -94.1% (active); in the assay with SNB-75 CNS, 28.2%; with SNB-19 CNS it was -12.3% (active); in the assay with U251 CNS, -51.2% (active); with PC-3 prostate it was -14% (active). Also, the growth is -69.6% (active) in the assay on SK-MEL-5 melanoma, -78.5% (active) in the assay with UACC-62 melanoma, -16.7% (active) in the assay with LOX IMVI melanoma and -49.7% (active) in the assay on SK-MEL-28 melanoma.
In the case of `Clc1ccc([I+]c2ccc(Cl)cc2Cl)c(Cl)c1`, the growth with HCT-15 colon is 30.2%; in the assay with HT29 colon, -26.8% (active); in the assay on SNB-75 CNS it was 34%; in the assay on SNB-19 CNS it was 87.8%; in the assay with U251 CNS, 6.72% (active); in the assay with PC-3 prostate, 9.9% (active). Also, the growth with SK-MEL-5 melanoma was 104%; in the assay on UACC-62 melanoma it was 12.3%; in the assay with LOX IMVI melanoma it was 10.5%; in the assay with SK-MEL-28 melanoma it was 87.3%.
As to `CS(=O)(=O)N(c1cc(-c2ccc3ncnc(Nc4cccc(Cl)c4)c3c2)cnc1Cl)S(C)(=O)=O`, the growth in the assay with HCT-15 colon is 10.4%; with HT29 colon it was 11.7%; in the assay on SNB-75 CNS it was -3.18% (active); in the assay on SNB-19 CNS, 24.3%; with U251 CNS, 20.8%; in the assay with PC-3 prostate, 10.7%. Moreover, the growth is -60.7% (active) in the assay with SK-MEL-5 melanoma, -6.31% (active) with UACC-62 melanoma, 2.19% (active) with LOX IMVI melanoma and -6.78% (active) in the assay on SK-MEL-28 melanoma.
With `CCNC(=O)CCCCC(=O)c1c(C)[nH]c(/C=C2\N=C(c3ccc[nH]3)C=C2OC)c1C`, the growth was -39.8% (active) in the assay with HCT-15 colon; -100% (active) with HT29 colon; -12.6% (active) in the assay with SNB-75 CNS; 54.5% with SNB-19 CNS; 1.75% (active) in the assay with U251 CNS; -42.2% (active) with PC-3 prostate. In addition, the growth with SK-MEL-5 melanoma is 48%; in the assay on UACC-62 melanoma it was 61.5%; with LOX IMVI melanoma it was -56.9% (active); with SK-MEL-28 melanoma, 51.9%.
`CN(C)CCCNC(=O)C(c1ccccc1)c1ccccc1`: the growth was 104% in the assay on HCT-15 colon; 95.9% in the assay on HT29 colon; 94.5% in the assay on SNB-75 CNS; 97.3% with SNB-19 CNS; 98.2% in the assay on U251 CNS; 99.1% in the assay on PC-3 prostate. For the same molecule, the growth with SK-MEL-5 melanoma was 103%; with UACC-62 melanoma, 98.8%; with LOX IMVI melanoma, 89.3%; in the assay with SK-MEL-28 melanoma, 109%.
Turning to `CCNc1nc(N2CC(=O)Nc3cc(OC)ccc32)c2ccccc2n1`, the growth in the assay with HCT-15 colon is 6.11% (active); in the assay on HT29 colon it was 0.723% (active); in the assay on SNB-75 CNS, 24.7%; in the assay with SNB-19 CNS it was 19.2%; with U251 CNS, 8.29% (active); in the assay on PC-3 prostate, 6.21% (active). Also, the growth in the assay with SK-MEL-5 melanoma is -81.6% (active); in the assay on UACC-62 melanoma it was 9.13% (active); in the assay on SK-MEL-28 melanoma, 45%.
Consider `O=C1CCCCC=C1C[N+](=O)[O-]`, for which the growth was 75.2% in the assay with HCT-15 colon; 83.3% with HT29 colon; 105% in the assay with SNB-75 CNS; 97.5% with SNB-19 CNS; 88.4% with U251 CNS; 85.5% with PC-3 prostate. Moreover, the growth is 71.9% with SK-MEL-5 melanoma, 91.8% in the assay on UACC-62 melanoma and 89.2% with SK-MEL-28 melanoma.
Turning to `Cc1cc(C)c(S(=O)(=O)N2CCN(c3cc4c(cc3F)c(=O)c(C(=O)O)cn4C3CC3)CC2)c(C)c1`, the growth in the assay on HCT-15 colon is 55.1%; with HT29 colon, 28.3%; in the assay with SNB-75 CNS, 36.6%; with SNB-19 CNS, 66.3%; with U251 CNS, 19.7%; in the assay with PC-3 prostate it was 67.9%. For the same molecule, the growth with SK-MEL-5 melanoma was 54.9%; in the assay with UACC-62 melanoma, 76.6%; in the assay on SK-MEL-28 melanoma, 69.1%.
Take `COc1cccc(-n2cc(-c3nc(Cl)c4ccccc4n3)nn2)c1`: the growth in the assay on HCT-15 colon is 98.2%; in the assay with HT29 colon, 53.1%; in the assay on SNB-75 CNS, 72.3%; in the assay on SNB-19 CNS it was 94%; with U251 CNS it was 153%; with PC-3 prostate it was 97.5%. Also, the growth with SK-MEL-5 melanoma was 95.1%; in the assay with UACC-62 melanoma, 97.4%; with SK-MEL-28 melanoma, 95%.
